Measurements as given in PubChem BioAssay AID2561 (National Center for Advancing Translational Sciences (NCATS), 2010).
Inconclusive results are not listed. A number with no mark means an inactive call. Activity calls are given as the source filed them. The call rests on the fitted dose curve; in most records, active means well fitted inhibition curve with a large enough effect; inconclusive means small, poorly fitted or top-dose-only effect, or effect the other way; inactive means flat fitted curve, though single readings scatter.

What follows are molecules tested against Pyruvate kinase (Leishmania mexicana) (UniProt Q27686) (assay: Confirmation Assay for Inhibitors of Leishmania Mexicana Pyruvate Kinase (LmPK): for Probe SAR). Details: purified LmPK, ATP generation, Kinase-Glo luminescence; series mostly up to 57.5 µM; activity change, negative = inhibition: at the top concentration.
Pyruvate kinase (Leishmania mexicana), sequence (Q27686 whole entry, looked up): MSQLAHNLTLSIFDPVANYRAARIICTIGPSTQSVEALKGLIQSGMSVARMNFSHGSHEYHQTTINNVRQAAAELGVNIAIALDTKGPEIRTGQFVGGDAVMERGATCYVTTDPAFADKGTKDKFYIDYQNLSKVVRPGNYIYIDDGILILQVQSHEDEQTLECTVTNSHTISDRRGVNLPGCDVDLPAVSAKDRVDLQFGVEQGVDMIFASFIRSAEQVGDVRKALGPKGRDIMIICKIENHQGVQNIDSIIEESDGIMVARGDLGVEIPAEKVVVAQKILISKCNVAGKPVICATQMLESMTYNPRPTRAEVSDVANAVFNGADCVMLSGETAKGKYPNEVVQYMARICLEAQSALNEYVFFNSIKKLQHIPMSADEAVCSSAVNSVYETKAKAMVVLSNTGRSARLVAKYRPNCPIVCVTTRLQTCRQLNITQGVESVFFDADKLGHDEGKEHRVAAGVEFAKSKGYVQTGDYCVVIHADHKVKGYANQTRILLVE
Summary of the method: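 Coupled luminescent assay: ATP produced by LmPK (0.1 nM) from ADP (0.1 mM, ~10-fold below Km) and PEP (0.5 mM, at Km) after 1 h RT, detected with Kinase-Glo. Data scaled between no-enzyme and uninhibited controls.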
Potency means the concentration at half of the fitted maximal effect.
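Wherever activity change, negative = inhibition is given: plate controls were uninhibited enzyme for no effect and no enzyme wells for full effect.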

| SMILES | activity change, negative = inhibition [%] | Potency |
| --- | --- | --- |
| O=C1CCc2cc(S(=O)(=O)Nc3ccc4c(c3)OCCO4)ccc2N1 | 14.1 | – |
| Cc1ccc(NS(=O)(=O)c2cc3c(cc2C)NC(=O)CO3)cc1C | 15.9 | – |
| Cc1ccc(NS(=O)(=O)c2ccc3c(c2)CCC(=O)N3)cc1C | -0.583 | – |
| O=S1(=O)N=C(Sc2ccc3c(c2)OCCO3)c2ccccc21 | – | 3.66 µM (active) |
| Cc1ccc(NS(=O)(=O)c2ccc3c(c2)n(C)c(=O)n3C)cc1C | 3.57 | – |
| COc1ccc(OC2=NS(=O)(=O)c3ccccc32)cc1 | – | 4.31 µM (active) |
| CSc1cc2c(s1)c1cnn(Cc3cccc(O)c3)c(=O)c1n2C | 19.9 | – |
| O=C1c2ccccc2C(=O)N1Cc1cccnc1 | -2.71 | – |
| O=C1c2ccccc2C(=O)N1Cc1ccccc1 | 7.51 | – |
| Cc1ccc2nc(-c3ccc(C)o3)c(Nc3ccc(Cl)cc3)n2c1 | -24.6 | – |
| Cc1cc(N2C(=O)c3ccccc3C2=O)n[nH]1 | 10.3 | – |
